Compounds with a hit are over-represented: about 19% of the library has one in this group of screens.
IL-1B inflam inh: inhibitors of inflammasome signaling (IL-1 beta secretion); THP-1 LPS/ATP IL-1B secretion, AlphaLISA, 16 h; stronger effect = lower value; activity change, % at 57.5 µM; 4.7% of 360,000 active; AID 743279; in the data active = activity change below about -50%; inconclusive = mostly about -30% to -49%; also: % is scaled to controls: 0 for no effect and ±100 for the full control effect
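THP-1 cells pretreated 1 hr with compounds (up to 57.5 uM final), then stimulated with LPS (250 ng/mL final) plus ATP (1.25 mM final); secreted IL-1B measured by AlphaLISA after 16 hr, decreased signal indicating inhibition.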
DT40 TDP1 CPT: DT40-hTDP1 cell growth loss with CPT; chicken DT40 Tdp1-/-;hTDP1 cells + 20 nM CPT, ATP luminescence, 48 h; Potency, µM (top dose mostly 46.2 µM), without a hit: at the top dose activity change, negative = growth inhibition, most hits filed as inhibitors; 12% of 420,000 active; AID 686979; also: potency is read from the fitted curve at half-maximal effect; % is scaled to controls: 0 for no effect and ±100 for the full control effect; nearly all actives have a fitted effect of over 55% in size
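Cell growth measured by CellTiter-Glo luminescence after a minimum 48 h, 37 C compound exposure with 20 nM CPT in Tdp1-knockout DT40 cells stably expressing hTDP1, seeded 400/well; qHTS titration format.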
BCR signal inh: blocks chronic active B-cell receptor signaling; ABC-DLBCL IkBa-CBG/CBR reporter, luminescence ratio, 4 h; Potency, µM (highest dose often 46.1 µM), for the others: top-dose activity change, negative = inhibition, actives largely listed as inhibitors; 0.05% of 340,000 active; active = well fitted inhibition curve with a large enough effect in the signal ratio, with a control signal flat, not every such curve was filed as active; inconclusive = small, poorly fitted or top-dose-only effect, or effect the other way, or a change in a side signal; the % refers to the signal ratio;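 also: potency is read from the fitted curve at half-maximal effect; plate controls were basal doxycycline-induced cells for no effect and cells given 10 µM MG132 for full effect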
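Doxycycline induced both beetle luciferases in TMD8 lymphoma cells; IKK-driven degradation limits the IkappaBalpha-fused green signal, while red luminescence normalises for cell number and nonspecific effects. Compounds tested up to 46 uM, 4 hrs.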
SW480 rerep: inducers of DNA re-replication in SW480 colon cancer cells; 1.8% of 340,000 active; AID 624297; SW480 DNA re-replication, Hoechst DNA content imaging, 48 h; Potency, µM (titrated, usually from 46.1 µM), without a hit: at the top dose re-replication activation, hits mostly activators; also: potency is read from the fitted curve at half-maximal effect; % of control where 0% means no effect; nearly all actives have a fitted effect of over 55% in size
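Compounds, transferred as 23 nL by pin tool, were incubated with cells for 48 hr; DNA content per nucleus was then quantified by Hoechst staining and fluorescence plate imaging.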
DT40 TDP1 no CPT: qHTS for Inhibitors of human tyrosyl-DNA phosphodiesterase 1 (TDP1): qHTS in cells in absence of CPT; DT40 Tdp1-/- hTDP1 cells, no CPT, ATP luminescence, 48 h; Potency, µM (doses to about 46.2 µM), without a hit: at the top dose activity change, negative = growth inhibition, most hits filed as inhibitors; 15% of 420,000 active; AID 686978, 2013; also: potency is read from the fitted curve at half-maximal effect; % is scaled to controls: 0 for no effect and ±100 for the full control effect; nearly all actives have a fitted effect of over 55% in size
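Camptothecin absent (DMSO only). Human TDP1-complemented DT40 knockout cells, 400 cells/well, 37 °C for minimum 48 hr; ATP measured via CellTiter-Glo, 30 min dark incubation, luminescence.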
MCF10A rereplic: induces DNA re-replication in MCF 10a normal breast cells | MCF 10A DNA re-replication, Hoechst nuclear intensity, 48 h | Potency, µM (doses to about 46.1 µM), without a hit: top-dose activity, positive = re-replication, actives largely listed as activators | 2.9% of 350,000 active; also: potency is read from the fitted curve at half-maximal effect; % of control where 0% means no effect; nearly all actives have a fitted effect of over 50% in size
Active calls of the source: *; ? = inconclusive; . = not tested or not shown. Unless noted, calls follow the shape of the dose curve; as a rule, active = well fitted curve in the direction sought with a large enough effect; inconclusive = small, poorly fitted or top-dose-only effect, or another doubt; inactive = no such curve, though single readings can be large; an effect the other way counts as inactive or inconclusive.

SMILES	IL-1B inflam inh	DT40 TDP1 CPT	BCR signal inh	SW480 rerep	DT40 TDP1 no CPT	MCF10A rereplic
NC(=O)c1ncn([C@@H]2O[C@H](CNCc3ccccc3OCc3ccc(Cl)cc3Cl)[C@@H](O)[C@H]2O)n1	-23	-27%	.	-22%	-18%	3%
Cc1ccccc1CNC(=O)c1[nH]c(C(F)(F)F)nc1-c1ccccc1	13	?	.	.	?	.
Cc1cccc(NC(=O)c2cnn(-c3ccccc3)c2-n2cccc2)c1C	.	16µM*	.	.	?	.
O=C(COc1ccccc1C(=O)Nc1ccccc1)c1ccc(F)cc1	-10	?	2%	-4%	?	2%
CCOc1ccc(N(CC(=O)NCCc2ccc(C)cc2)S(=O)(=O)c2c(C)noc2C)cc1	?	23µM*	8%	-5%	?	6%
CC(=O)c1c(C)[nH]c(C(=O)OCC(=O)Nc2ccccc2Cl)c1C	127	16µM*	?	0%	15µM*	7%
O=C(c1ccc(Cl)c(S(=O)(=O)N2CCCCC2)c1)N1CCN(c2ccccc2)CC1	-17	23µM*	7%	1%	?	5%
COc1ccc(Cn2nnnc2CN2CCc3ccccc3C2)cc1	0	-4%	-12%	1%	-28%	13%
Cc1sc(NC(=O)C2=COCCO2)nc1-c1ccc(F)cc1	5	16µM*	?	-3%	21µM*	11%
O=C(OCC(=O)N1CCc2ccccc21)c1c2c(nc3ccccc13)CCCC2	-20	16µM*	?	10%	23µM*	?
O=C(NCc1ccccc1)c1cc(C2CCCN(C(=O)C3CCCCC3)C2)on1 (configuration not stated)	-1	23µM*	.	.	?	.
O=C1C=C(/C=C/c2ccccc2)C[C@@H](c2ccc(F)cc2)C1	-13	?	?	-6%	?	?
Cn1nnc2cc(NC(=O)Nc3cccc(C(F)(F)F)c3)ccc21	?	-6%	0%	?	10%	20%
COc1ccccc1NC(=O)c1cc([N+](=O)[O-])ccc1N1CCOCC1	27	-11%	-3%	-3%	-29%	13%
COc1ccc(C(C)(O)c2nc(-c3ccccc3OC)cs2)cc1 (configuration not stated)	20	9.2µM*	.	.	13µM*	.
CCOC(=O)C1(CC2CCCCO2)CCN(C(=O)NCc2ccccc2)CC1 (configuration not stated)	-6	-1%	-1%	1%	-17%	4%
Cc1cc2ccccc2n1-c1ccc(C(=O)N2CCC(C(=O)NCc3ccccc3Cl)CC2)s1	.	16µM*	.	.	-97%	.
O=C(Nc1ccc(Oc2cccnc2)cc1)C1CCN(Cc2cccc(Cl)c2)CC1	12	18µM*	?	22%	?	?
Cc1ccc2nc(SCC(=O)NC3CCCc4ccccc43)[nH]c2c1 (configuration not stated)	6	21µM*	11%	?	16µM*	15µM*
CCN(CC)CC(C)(C)C(=O)/C=C/c1ccc(/C=C/C(=O)C(C)(C)CN(CC)CC)cc1	-3	0.52µM*	.	?	0.41µM*	76%
CCOC(=O)c1sc(=S)n(-c2ccccc2OC)c1N	8	?	4%	-8%	23µM*	3%
COc1ccc(-c2nnc(SCC(=O)Oc3cccc(C)c3C)o2)cc1	.	6%	.	.	3%	.
OC1(c2ccc(Cl)cc2)CCN(Cc2cn[nH]c2-c2ccccc2)CC1	-53*	16µM*	1%	-3%	15µM*	2%
COc1ccc(OC)c(S(=O)(=O)NC(=O)C2(C)CCN2C(=O)Cc2ccccc2Cl)c1 (configuration not stated)	26	11%	.	.	5%	.
COc1cc(C(=O)NNC(=S)NC(=O)c2ccc3c(c2)OCO3)cc(OC)c1OC	104	21µM*	?	?	?	?
SMILES	IL-1B inflam inh	DT40 TDP1 CPT	BCR signal inh	SW480 rerep	DT40 TDP1 no CPT	MCF10A rereplic
Cc1ccc(CNCC(O)(c2ccccc2)c2ccc(F)cc2)cc1 (configuration not stated)	-17	?	?	4%	21µM*	21%
COc1ccc(C(C(=O)NCC2CCCO2)N(Cc2ccccc2)C(=O)CNC(=O)c2ccco2)cc1OC (configuration not stated)	118	0%	4%	-9%	-14%	-8%
CCN(CC)S(=O)(=O)c1ccc(N2CCOCC2)c(NC(=O)c2cc(C)cc(C)c2)c1	-51*	7.3µM*	10%	9%	18µM*	12%
CC1=CC(=C2C(=O)c3ccccc3C2=O)C=C(C)O1	-4	10µM*	0%	10%	?	9%
O=C(CCCOc1ccc(Cl)cc1Cl)Nc1ccncc1	?	?	?	4%	?	-2%
COc1ccc(NC(=O)CN2C(=O)C(c3ccc(C(C)(C)C)cc3)=NC2(C)C)cc1Cl	.	-12%	.	.	-22%	.
CCOc1ccccc1CN(CCc1ccc2c(c1)OCO2)Cc1cccc(OC)c1OC	.	18µM*	.	.	16µM*	.
CCCC(=O)N1N=C(c2ccccc2)CC1c1cn(C)c2ccccc12 (configuration not stated)	-56*	?	?	?	?	23µM*
Cc1ccc(O)c(C(=O)CC(=O)c2cccc(F)c2)c1	0	2.3µM*	10%	9%	2.6µM*	?
OCCN1CCN(c2ncnc3c2ncn3[C@H]2CN(Cc3ccc(-c4ccccc4)cc3)C[C@@H](CO)O2)CC1	-16	5.2µM*	.	.	6.5µM*	.
Cc1cccc(C)c1OCc1nc2ccccc2c(=O)n1/N=C/c1c[nH]c2ccccc12	-11	21µM*	?	14%	?	8%
CCOc1ccccc1NC(=O)c1c(NC(=O)COc2ccccc2)sc2c1CCCC2	.	-5%	.	.	-26%	.
CCCCNC(=O)C1(C)CCN1C(=O)c1cccnc1Oc1ccccc1 (configuration not stated)	7	0%	.	.	-4%	.
Cc1cc(Cl)ccc1-c1nc(NCc2ccccc2)nc2ccsc12	0	?	.	.	?	.
O=C1c2ccccc2C(=O)N1C1C(=O)N2CCSC12C(=O)OCc1ccccc1 (configuration not stated)	-9	-12%	.	0%	-11%	0%

Screening data as filed in PubChem BioAssay.
